# Screening results as filed in PubChem BioAssay.
# DT40 TDP1 no CPT: qHTS for Inhibitors of human tyrosyl-DNA phosphodiesterase 1 (TDP1): qHTS in cells in absence of CPT. DT40 Tdp1-/- hTDP1 cells, no CPT, ATP luminescence, 48 h. Potency, µM (titrated, usually from 46.2 µM), for the others: at the highest dose activity change, negative = growth inhibition, usual class: inhibitors. 420,000 compounds, 15% hits; also: potency is read from the fitted curve at half-maximal effect; nearly all actives have a fitted effect of over 55% in size
#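 DT40 Tdp1-/-;hTDP1 cells, no CPT (DMSO vehicle only), 400 cells/well; compounds pin-transferred; ≥48 hr, 37 °C; CellTiter-Glo 30 min RT dark, luminescence read.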
# IL-1B inflam inh: qHTS for Inhibitors of Inflammasome Signaling: IL-1-beta AlphaLISA Primary Screen. THP-1 LPS/ATP IL-1B secretion, AlphaLISA, 16 h; stronger effect = lower value. activity change, % at 57.5 µM. 360,000 compounds, 4.7% hits. AID 743279, 2014; in the data active = activity change below about -50%; inconclusive = mostly about -30% to -49%
#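 THP-1 cells pretreated 1 hr with compounds (up to 57.5 uM final), then stimulated with LPS (250 ng/mL final) plus ATP (1.25 mM final); secreted IL-1B measured by AlphaLISA after 16 hr, decreased signal indicating inhibition.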
# RORgamma inh: qHTS for inhibitors of ROR gamma transcriptional activity | Nuclear receptor ROR-gamma (Mus musculus), P51450 | Drosophila S2 Gal4-RORgamma UAS-luciferase reporter, 20 h | Potency, µM (titrated, usually from 53.6 µM), inactives show at the top dose activity change, negative = inhibition, hits mostly inhibitors | 310,000 compounds, 5.4% hits | AID 2551, 2010; also: potency is read from the fitted curve at half-maximal effect; nearly all actives have a fitted effect of over 60% in size
# Target sequence (P51450 whole entry, looked up, the tested form may be a part): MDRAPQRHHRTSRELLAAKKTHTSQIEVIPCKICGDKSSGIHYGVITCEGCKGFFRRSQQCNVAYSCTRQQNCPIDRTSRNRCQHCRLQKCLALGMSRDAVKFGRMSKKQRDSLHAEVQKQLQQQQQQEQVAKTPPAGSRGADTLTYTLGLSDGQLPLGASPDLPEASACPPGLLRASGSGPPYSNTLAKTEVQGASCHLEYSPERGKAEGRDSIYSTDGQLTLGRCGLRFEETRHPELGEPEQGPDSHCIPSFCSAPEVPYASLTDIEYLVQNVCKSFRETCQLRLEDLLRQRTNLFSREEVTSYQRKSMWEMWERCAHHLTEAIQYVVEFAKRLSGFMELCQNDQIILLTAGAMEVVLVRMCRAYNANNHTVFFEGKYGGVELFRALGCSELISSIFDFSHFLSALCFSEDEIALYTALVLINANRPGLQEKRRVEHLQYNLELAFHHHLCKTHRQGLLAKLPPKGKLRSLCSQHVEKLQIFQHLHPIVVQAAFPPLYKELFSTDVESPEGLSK
#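 Drosophila S2 cells stably expressing Gal4-DBD/mouse RORγ fusion under metallothionein promoter plus UAS-luciferase; compound 1 h, then 700 uM CuSO4 induction for 20 h at ambient temperature; inhibition read as reduced luminescence.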
# LDHA inh: qHTS assay for inhibitors of human lactate dehydrogenase. purified LDHA, NADH/diaphorase-resazurin fluorescence; stronger effect = lower value. activity change, % (values are at about 110 or 230 µM). 480,000 compounds, 0.15% hits. AID 1347041, 2019; in the data active = activity change below about -30%; inconclusive = mostly about -25% to -30%;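 also: plate controls were DMSO wells for no effect and wells without enzyme for full effect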
#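 Resorufin fluorescence (ex540/em590), read at 0 and 20 min after diaphorase/resazurin addition, reports the NADH left after a 5 min room-temperature reaction of 2 nM human LDH5 with 0.06 mM NADH and 0.2 mM pyruvate.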
# DT40 TDP1 CPT: qHTS for Inhibitors of human tyrosyl-DNA phosphodiesterase 1 (TDP1): qHTS in cells in presence of CPT; chicken DT40 Tdp1-/-;hTDP1 cells + 20 nM CPT, ATP luminescence, 48 h; Potency, µM (series often up to 46.2 µM), for inactives: at the top dose activity change, negative = growth inhibition, actives largely listed as inhibitors; 420,000 compounds, 12% hits; AID 686979, 2013; also: potency is read from the fitted curve at half-maximal effect; nearly all actives have a fitted effect of over 55% in size
#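 Cell growth measured by CellTiter-Glo luminescence after a minimum 48 h, 37 C compound exposure with 20 nM CPT in Tdp1-knockout DT40 cells stably expressing hTDP1, seeded 400/well; qHTS titration format.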
# Gal4-VP16 FLuc: VP16 counterscreen qHTS for inhibitors of ROR gamma transcriptional activity; Potency, µM (series often up to 53.6 µM), for the others: at the highest dose activity, negative = inhibition, most hits filed as inhibitors; Drosophila S2 Gal4-VP16 UAS-luciferase, luminescence, 20 h; 310,000 compounds, 3.5% hits;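 also: Gal4-VP16 expression switched on by copper sulfate through the metallothionein promoter; potency is read from the fitted curve at half-maximal effect; nearly all actives have a fitted effect of over 50% in size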
# * = called active by the depositor; ? = inconclusive; . = not tested or not shown; ! = not confirmed by another sample; [ ] = dose if it differs, or a comment. Rows were chosen to be rich in hits. Some 18% of all compounds tested hit in one or more screens of this group. Unless noted, calls follow the shape of the dose curve; as a rule, active = well fitted curve in the direction sought with a large enough effect; inconclusive = small, poorly fitted or top-dose-only effect, or another doubt; inactive = no such curve, though single readings can be large; an effect the other way counts as inactive or inconclusive. Unless noted, % is scaled to controls: 0 for no effect and ±100 for the full control effect.
SMILES,DT40 TDP1 no CPT,IL-1B inflam inh,RORgamma inh,LDHA inh,DT40 TDP1 CPT,Gal4-VP16 FLuc
COc1cccc(/C=C/c2ccnc3ccccc23)c1OC,11µM*,.,.,-4,?,.
COc1nc2cc(C)c(C)cc2nc1C(=O)Nc1cccc(Cl)c1,.,.,.,1,.,.
CCOC(=O)c1c(CN2CCOCC2)n(-c2ccccc2)c2cc(Br)c(O)c(CN(C)C)c12,?,?,-12%,2,?,0%
CN1CCCC1CN1CCCC1 (stereo unspecified),-2%,20,.,0,-12%,.
O=C(N[C@H]1C/C=C\C[C@H](CC(=O)N(CCO)Cc2ccccc2)C(=O)NC[C@H](c2ccccc2)OC1=O)OCC1c2ccccc2-c2ccccc21,6.5µM*,-2,.,0,6.5µM*,.
CCOc1ccccc1C1C(C#N)=C(SCC(=O)Nc2ccc(C)cc2)NC2=C1C(=O)CCC2 (stereo unspecified),.,.,.,12,.,.
COc1ccc2c(c1)c(CC(=O)Nc1cc(C)ccc1C)c(C)n2C(=O)c1ccc(Cl)cc1,16µM*,-6,14%,-2,?,-17%
CCN1CCN(c2cc(C)c3cc(NC(=O)Cc4ccccc4OC)ccc3n2)CC1,-11%,9,-2%,-8,9%,22%
Cc1ccc(C(=O)ONc2ccc(N=O)cc2)cc1,4%,-10,25µM*,8,-8%,13µM*
COc1cc2c(cc1OC)C(COc1cccc(C(F)(F)F)c1)NCC2 (stereo unspecified),?,-8,1%,-16,21µM*,-2%
CC1CCC(NC(=O)c2cc(-c3ccccc3)nc3ccccc23)CC1 (stereo unspecified),.,.,.,1,.,.
N#Cc1ccc(-c2csc(-c3ccsc3)n2)cc1,.,.,.,-12,.,.
COc1ccc(C(C)(O)c2nc(-c3ccc(F)cc3OC)cs2)cc1 (stereo unspecified),10µM*,46,.,-4,8.2µM*,.
CC(C)(C)OC(=O)CNC(=O)c1[nH]cnc1C(=O)N[C@@H](Cc1ccccc1)C(=O)OC(C)(C)C,?,0,?,3,?,13µM*
CC(=O)c1ccc(NC(=O)c2nn(C(C)C)c(=O)c3ccccc23)cc1,.,.,.,3,.,.
COc1ccccc1/C=N/NC(=O)c1cccc(OC(F)(F)C(F)F)c1,?,-12,-43%,-1,0%,4%
C=CCNC(=S)Nc1sc2c(c1C(N)=O)CCCC2,?,-27,11µM*,-1,?,?
Nc1c(C(=O)Nc2ccccc2)sc2nc3c(c(-c4ccco4)c12)CCC3,9.2µM*,-25,32%,8,8.2µM*,-1%
O=C(NC(=S)NCc1ccc(Cl)cc1)c1ccco1,?,-101*,.,-2,?,.
O=C(NC1CCCCCC1)C(Cc1ccccc1)n1cccc1 (stereo unspecified),?,-62*,-3%,-3,?,-3%
Cc1cc(-c2cccs2)c2c(n1)sc1c(=O)[nH]c(=O)[nH]c12,?,3,-27%,-2,16µM*,-8%
CCOC(=O)c1ccc(NC(=O)c2sc3nc4n(c(=O)c3c2C)CCC4)cc1,18µM*,-52*,23%,-5,16µM*!,-1%
Cc1ccc(C(C)NC(=O)c2ccc(Br)s2)cc1 (stereo unspecified),.,.,.,-1,.,.
CCOC(=O)[C@@H]1[C@H]2COc3ccc(Br)cc3[C@H]2N2C(=O)N(c3ccc(C(F)(F)F)cc3)C(=O)[C@]12C,12µM*,7,.,-7,?,.
Cc1nc2ccccc2c2oc(C(=O)N3CCN(C4CCCCC4)CC3)cc12,12µM*,-4,-23%,-3,21µM*,5%
SMILES,DT40 TDP1 no CPT,IL-1B inflam inh,RORgamma inh,LDHA inh,DT40 TDP1 CPT,Gal4-VP16 FLuc
O=C(NCC(c1ccco1)N1CCc2ccccc21)c1cccc([N+](=O)[O-])c1 (stereo unspecified),21µM*,-4,.,0,16µM*,.
Cc1cccc(-c2nc(C#N)c(N3CCN(C(=O)c4cccs4)CC3)o2)c1,.,.,.,-1,.,.
O=C(NNC(=S)NCc1ccco1)c1ccccc1Br,?,-7,0.89µM*,-1,?,-20%
CC1(C)Cc2c(C#N)c(N3CCOCC3)nc(Cc3ccccc3)c2CO1,21µM*,-15,-1%,1,?,8%
CC(=O)c1c(C)nn(CC(O)COc2ccc3ccccc3c2)c1C (stereo unspecified),26µM*,-14,17%,-3,?,-1%
O=C(C[n+]1cccc(Br)c1)c1ccc(Br)cc1,-4%,.,.,.,-9%,.
NCCS(N)(=O)=O,.,.,.,-3,.,.
O=C(Nc1ccc(Cl)c(C(F)(F)F)c1)c1c(Cl)cccc1Cl,.,.,.,8,.,.
CCc1ccc(NC(=O)C(CC)n2c(=O)c(-c3ccccc3NC(C)=O)nc3ccccc32)cc1 (stereo unspecified),23µM*,.,.,-3,23µM*,.
CCc1ccc(OCC(=O)N/N=C/c2cc([N+](=O)[O-])ccc2N2CCCCCC2)cc1,?,-16,26%,2,?,-2%
Cc1ccc(NC(=O)c2cnc(N3CCCCC3)c3ccccc23)cc1F,.,.,.,4,.,.
CCCCCSc1ccc(/C=C/C(=O)O)cc1,.,.,.,0,.,.
Cc1cc(C)cc(N2CC(c3nc(-c4ccccn4)no3)CC2=O)c1 (stereo unspecified),.,.,.,-19,.,.
COc1ccc(C(=O)Nn2c(SCC(=O)NCC3CCCO3)nc3ccccc3c2=O)cc1 (stereo unspecified),-27%,-21,7.1µM*,1,-2%,?
Fc1ccc(Nc2ccnc(Nc3ccc(F)cc3)n2)cc1,18µM*,-94*,36%,-11,16µM*,?
O=C(NCCc1ccccc1)c1ccc2c(c1)N(Cc1ccc(F)cc1)C(=O)CS2,16µM*,.,.,-8,?,.
N#Cc1c(-c2ccccc2)cc(-c2cccs2)nc1SCS(=O)Cc1ccc(Cl)cc1 (stereo unspecified),.,.,.,-6,.,.
Nc1nccnc1C(=O)NCCNc1ncccc1C(F)(F)F,.,.,.,2,.,.
Cc1ccc(-c2nc(SCc3cc(=O)n4nc(C5CC5)sc4n3)n[nH]2)cc1,.,.,.,-18,.,.
Cc1ccc(-c2noc(CCC(=O)Nc3cccc(S(=O)(=O)NC4=NCCC4)c3)n2)cc1,.,.,.,-10,.,.
Cc1ccc(Cn2c(CO)cnc2SCc2ccc(F)cc2)cc1,16µM*,.,.,-6,10µM*,.
